# Data as given in ChEMBL document CHEMBL1157539, “Thousands of chemical starting points for antimalarial lead identification” (Nature, 2010).
# Test system: Plasmodium falciparum
# Test: GSK_TCMDC: Inhibition of Plasmodium falciparum 3D7 in whole red blood cells, using parasite LDH activity as an index of growth. Test compounds present at 2uM
# Type: functional
row,Structure (SMILES),Inhibition [%]
1,O=C(/C=C/c1ccc(Cl)c(Cl)c1)NCCCCCN1CCC(NC(=O)Nc2cc(F)cc(F)c2)CC1,100
2,Cc1cc(N[C@@H](CC(C)C)C(=O)NCc2cccs2)nc(NCCc2ccc(F)cc2)n1.O=C(O)C(F)(F)F,100
3,O=C(CC(=O)C(F)(F)F)c1ccccc1[N+](=O)[O-],97
4,CC(=O)Nc1ccc(C(=O)Nc2cccc(-c3ccc(-c4nc5ccccc5[nH]4)s3)c2)cn1,100
5,CS(=O)(=O)Nc1ccc2[nH]cc(C3CCN(CC4CCC(NC(=O)/C=C/c5ccc(Cl)c(Cl)c5)CC4)CC3)c2n1 (stereo not given),99
6,Cc1cccc2nc(-c3ccc(-c4ccc(NC(=O)c5cncn5C)cc4)s3)[nH]c12,100
7,O=C(Nc1ccc(-c2ccccc2)cc1)Nc1cccc(Cn2ncc(N3CCCNCC3)c(Cl)c2=O)c1,100
8,CC(C)NCc1cccc(-c2ccc(NS(=O)(=O)c3cccc4cccnc34)cc2)c1.O=C(O)C(F)(F)F,90
9,O=C(NCC1CCN(Cc2ccc3c(c2)OCCO3)C1)c1cc(-c2cccc(C(F)(F)F)c2)cs1.O=C(O)C(F)(F)F (stereo not given),100
10,Fc1ccc2[nH]c(-c3ccc(-c4ccc(CN5CCN(CCN6CCOCC6)CC5)cc4)s3)nc2c1.O=C(O)C(F)(F)F,99
11,COc1cc(F)c2nccc([C@@H](O)CN3CCC(NCc4cc5c(cc4F)OCCO5)CC3)c2c1,99
12,O=C(Nc1ccc(Cn2ncc(N3CCCNCC3)c(Cl)c2=O)cc1)Nc1cccc(C(F)(F)F)c1.O=C(O)C(F)(F)F,100
13,CC(=O)Oc1cc(C)ccc1C1CCN(CCCCNC(=O)c2ccc(-c3ccc(C(F)(F)F)cc3)cc2)CC1,100
14,Cl.N#Cc1ccc2c(c1)CCN(CCC1CCC(NC(=O)/C=C/c3c[nH]c4ccc(F)cc34)CC1)CC2 (stereo not given),100
15,O=C(Nc1ccc(Cl)cc1)N1CCN(C2CCCCC2)CC1,93
16,O=C(NCCCCN1CCN(c2cccc3c2CCCC3)CC1)c1ccc(NC(=O)c2ccc(Cl)cc2)cc1,100
17,CC1Cc2ccccc2N1S(=O)(=O)c1cc(OCC(F)(F)F)ccc1OCC(F)(F)F (stereo not given),96
18,Cc1cc(=NN=Cc2cccc(Cl)c2)c2ccc(F)cc2[nH]1,100
19,Cl.Cn1c(=N)n(CC(=O)N2CCc3ccc(Cl)cc3C2Cc2ccc(Cl)c(Cl)c2)c2ccccc21 (stereo not given),100
20,CC(C)CC(C)NC(=O)C1Cc2c([nH]c3ccc(F)cc23)C2(CCN(Cc3ccccc3)CC2)N1 (stereo not given),97

row,Structure (SMILES),Inhibition [%]
1,CC(Nc1cc(-c2ccccn2)nc(-c2ccccn2)n1)c1ccccc1 (stereo not given),85
2,Cl.c1ccc2c(C3CCN(CCCCOc4ccc5c(c4)CCN(CC4CC4)CC5)CC3)c[nH]c2c1,99
3,COc1ccc(CNC(=O)Nc2cc3cc(-c4ccc(CN(C)C)cc4)ccc3n3c(C)nnc23)cc1,93
4,CCCCN1C(=O)C2CC(=O)CC(C3CCCCC3)C2C1=O (stereo not given),97
5,CN1CCN(c2cc(-c3ccncc3)nc(-c3cccnc3)n2)CC1,100
6,COc1ccccc1CCNc1ncc(F)c(N[C@@H](Cc2ccccc2)C(=O)NCCc2ccccc2)n1.O=C(O)C(F)(F)F,90
7,COc1ccc(O)cc1/C=N/Nc1ccnc2cc(Cl)ccc12,100
8,Cc1cccc2nc(-c3cccc(-c4ccc(C(=O)NCc5nccn5C)cc4)c3)[nH]c12,100
9,CN(C)CC1CCCN1Cc1ccccc1-c1cnn(C)c(=O)c1Oc1ccccc1F.O=C(O)C(F)(F)F (stereo not given),95
10,CN1CCN(c2ccc(CNc3ccc4ncc(-c5cccc(OC(F)(F)F)c5)n4n3)cc2)CC1,89
11,CC(C)c1sc(N2CCN(C)CC2)nc1C(=O)NCCc1cccc(Cl)c1.O=C(O)C(F)(F)F,91
12,COc1cccc(Nc2nc(N)c3ccccc3n2)c1.Cl,88
13,COC[C@H]1CCCN1Cc1ccc(-c2ccc(-c3nc4ccccc4[nH]3)s2)cc1,95
14,CCc1cc2c3c(N)nc(N)nc3ccc2n1CC,93
15,CCCCCN1CCCCC(NS(=O)(=O)c2ccc(C(=O)Nc3ccc(C(F)(F)F)cc3)cc2)C1.O=C(O)C(F)(F)F (stereo not given),89
16,CCN(CC)S(=O)(=O)c1ccc(C(=O)Oc2ccccc2N(Cc2ccc(OC)cc2)C2=NS(=O)(=O)c3ccccc32)cc1,98
17,Nc1ncc(-c2ccsc2)c2ccc(-c3ccc4cn[nH]c4c3)cc12,95
18,Cc1cccc2nc(-c3ccc(-c4cccc(CNCc5ccccc5)c4)cc3)[nH]c12.O=C(O)C(F)(F)F,100
19,SC(=Nc1ccc(Cl)c(Cl)c1)NN=Cc1ccccn1,98
20,O=C(Nc1ccccc1O)c1ccc(S(=O)(=O)c2ccc(Cl)cc2)cc1,90

# Test system: Plasmodium falciparum
# Test: GSK_TCMDC: Inhibition of Plasmodium falciparum Dd2 in whole red blood cells, using parasite LDH activity as an index of growth. Test compounds present at 2uM
# Type: functional
row,Structure (SMILES),Inhibition [%]
1,O=C(/C=C/c1ccc(Cl)c(Cl)c1)NCCCCCN1CCC(NC(=O)Nc2cc(F)cc(F)c2)CC1,6
2,Cc1cc(N[C@@H](CC(C)C)C(=O)NCc2cccs2)nc(NCCc2ccc(F)cc2)n1.O=C(O)C(F)(F)F,59
3,O=C(CC(=O)C(F)(F)F)c1ccccc1[N+](=O)[O-],95
4,CC(=O)Nc1ccc(C(=O)Nc2cccc(-c3ccc(-c4nc5ccccc5[nH]4)s3)c2)cn1,91
5,CS(=O)(=O)Nc1ccc2[nH]cc(C3CCN(CC4CCC(NC(=O)/C=C/c5ccc(Cl)c(Cl)c5)CC4)CC3)c2n1 (stereo not given),10
6,Cc1cccc2nc(-c3ccc(-c4ccc(NC(=O)c5cncn5C)cc4)s3)[nH]c12,30
7,O=C(Nc1ccc(-c2ccccc2)cc1)Nc1cccc(Cn2ncc(N3CCCNCC3)c(Cl)c2=O)c1,52
8,CC(C)NCc1cccc(-c2ccc(NS(=O)(=O)c3cccc4cccnc34)cc2)c1.O=C(O)C(F)(F)F,10
9,O=C(NCC1CCN(Cc2ccc3c(c2)OCCO3)C1)c1cc(-c2cccc(C(F)(F)F)c2)cs1.O=C(O)C(F)(F)F (stereo not given),1
10,Fc1ccc2[nH]c(-c3ccc(-c4ccc(CN5CCN(CCN6CCOCC6)CC5)cc4)s3)nc2c1.O=C(O)C(F)(F)F,98
11,COc1cc(F)c2nccc([C@@H](O)CN3CCC(NCc4cc5c(cc4F)OCCO5)CC3)c2c1,45
12,O=C(Nc1ccc(Cn2ncc(N3CCCNCC3)c(Cl)c2=O)cc1)Nc1cccc(C(F)(F)F)c1.O=C(O)C(F)(F)F,30
13,CC(=O)Oc1cc(C)ccc1C1CCN(CCCCNC(=O)c2ccc(-c3ccc(C(F)(F)F)cc3)cc2)CC1,94
14,Cl.N#Cc1ccc2c(c1)CCN(CCC1CCC(NC(=O)/C=C/c3c[nH]c4ccc(F)cc34)CC1)CC2 (stereo not given),83
15,O=C(Nc1ccc(Cl)cc1)N1CCN(C2CCCCC2)CC1,0
16,O=C(NCCCCN1CCN(c2cccc3c2CCCC3)CC1)c1ccc(NC(=O)c2ccc(Cl)cc2)cc1,85
17,CC1Cc2ccccc2N1S(=O)(=O)c1cc(OCC(F)(F)F)ccc1OCC(F)(F)F (stereo not given),95
18,Cc1cc(=NN=Cc2cccc(Cl)c2)c2ccc(F)cc2[nH]1,98
19,Cl.Cn1c(=N)n(CC(=O)N2CCc3ccc(Cl)cc3C2Cc2ccc(Cl)c(Cl)c2)c2ccccc21 (stereo not given),52
20,CC(C)CC(C)NC(=O)C1Cc2c([nH]c3ccc(F)cc23)C2(CCN(Cc3ccccc3)CC2)N1 (stereo not given),49

row,Structure (SMILES),Inhibition [%]
1,CC(Nc1cc(-c2ccccn2)nc(-c2ccccn2)n1)c1ccccc1 (stereo not given),98
2,Cl.c1ccc2c(C3CCN(CCCCOc4ccc5c(c4)CCN(CC4CC4)CC5)CC3)c[nH]c2c1,97
3,COc1ccc(CNC(=O)Nc2cc3cc(-c4ccc(CN(C)C)cc4)ccc3n3c(C)nnc23)cc1,80
4,CCCCN1C(=O)C2CC(=O)CC(C3CCCCC3)C2C1=O (stereo not given),1
5,CN1CCN(c2cc(-c3ccncc3)nc(-c3cccnc3)n2)CC1,98
6,COc1ccccc1CCNc1ncc(F)c(N[C@@H](Cc2ccccc2)C(=O)NCCc2ccccc2)n1.O=C(O)C(F)(F)F,83
7,COc1ccc(O)cc1/C=N/Nc1ccnc2cc(Cl)ccc12,92
8,Cc1cccc2nc(-c3cccc(-c4ccc(C(=O)NCc5nccn5C)cc4)c3)[nH]c12,9
9,CN(C)CC1CCCN1Cc1ccccc1-c1cnn(C)c(=O)c1Oc1ccccc1F.O=C(O)C(F)(F)F (stereo not given),27
10,CN1CCN(c2ccc(CNc3ccc4ncc(-c5cccc(OC(F)(F)F)c5)n4n3)cc2)CC1,78
11,CC(C)c1sc(N2CCN(C)CC2)nc1C(=O)NCCc1cccc(Cl)c1.O=C(O)C(F)(F)F,15
12,COc1cccc(Nc2nc(N)c3ccccc3n2)c1.Cl,47
13,COC[C@H]1CCCN1Cc1ccc(-c2ccc(-c3nc4ccccc4[nH]3)s2)cc1,58
14,CCc1cc2c3c(N)nc(N)nc3ccc2n1CC,0
15,CCCCCN1CCCCC(NS(=O)(=O)c2ccc(C(=O)Nc3ccc(C(F)(F)F)cc3)cc2)C1.O=C(O)C(F)(F)F (stereo not given),0
16,CCN(CC)S(=O)(=O)c1ccc(C(=O)Oc2ccccc2N(Cc2ccc(OC)cc2)C2=NS(=O)(=O)c3ccccc32)cc1,63
17,Nc1ncc(-c2ccsc2)c2ccc(-c3ccc4cn[nH]c4c3)cc12,41
18,Cc1cccc2nc(-c3ccc(-c4cccc(CNCc5ccccc5)c4)cc3)[nH]c12.O=C(O)C(F)(F)F,52
19,SC(=Nc1ccc(Cl)c(Cl)c1)NN=Cc1ccccn1,85
20,O=C(Nc1ccccc1O)c1ccc(S(=O)(=O)c2ccc(Cl)cc2)cc1,85
